# Assay results taken from PubChem BioAssay (NCATS).
# Results filed as inconclusive are left out. Unmarked numbers belong to inactive results. Active and inactive are the calls of the source. Calls come from the whole dose curve; as a rule, active = well fitted inhibition curve with a large enough effect; inconclusive = small, poorly fitted or top-dose-only effect; inactive = flat fitted curve, though single readings scatter.
# Molecular target: Glutathione peroxidase 1 (Homo sapiens) (UniProt P07203)
# Assay: Primary qHTS Assay for Inhibitors of Recombinant Selenoprotein Glutathione Peroxidase 1 (GPX1) (AID 1845191); note: nearly all actives have a fitted effect of over 65% in size
# Details: recombinant GPX1, GR-coupled NADPH fluorescence, 15 min; series mostly up to 48.8 µM; activity, negative = inhibition: at the top concentration
# Procedure, shortened: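 GPX1 10 nM, GR 100 nM, GSH 1 mM, NADPH 0.5 mM, CHP 0.5 mM (final). 30-min cpd preincubation, RT. Ex340/Em450 read t=0, t=15 min.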
# % is set by controls: 0 for no effect and ±100 for the full control effect.
# Chain of Glutathione peroxidase 1 (Homo sapiens) (P07203 whole entry, looked up): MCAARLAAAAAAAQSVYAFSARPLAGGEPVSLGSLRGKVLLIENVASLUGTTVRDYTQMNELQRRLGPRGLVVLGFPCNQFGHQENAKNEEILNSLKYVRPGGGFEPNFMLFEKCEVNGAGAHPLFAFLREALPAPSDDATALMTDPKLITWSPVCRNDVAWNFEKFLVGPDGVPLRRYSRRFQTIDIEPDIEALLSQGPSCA
Compound,"activity, negative = inhibition",outcome,Potency
CC(C)=CCc1ccc(Oc2c(O)cc(C)cc2CO)c(C(=O)O)c1O,-3.92% [at 27.7 µM],–,–
CC(C)C(=O)OCC(=O)[C@@]12O[C@H](C3CCCCC3)O[C@@H]1C[C@H]1[C@@H]3CCC4=CC(=O)C=C[C@]4(C)[C@H]3[C@@H](O)C[C@@]12C,–,inactive,–
CCCCCCc1cccc(NC(=O)[C@H](N)CCP(=O)(O)O)c1,–,inactive [at 15.3 µM],–
COC(=O)[C@@]1(O)C=CC[C@@H]2[C@@]3(C)C[C@@H](c4ccoc4)OC(=O)[C@H]3CC[C@]21C,–,inactive [at 27.7 µM],–
CC(=O)O[C@@H]1C[C@@]23C[C@@]24CC[C@H](OC2OC[C@@H](O)[C@H](O)[C@H]2O)C(C)(C)[C@@H]4CC[C@H]3[C@]2(C)CC3OC4(C[C@@H](C)C3[C@@]12C)OCC1(C)OC14 (some centres undefined),-17.2% [at 15.3 µM],–,–
CC(=O)c1cnc2ccc(-c3cc(Cl)c(O)c(Cl)c3)nc2c1NC1CCC(CN(C)C)CC1 (centres undefined),2.12% [at 9.52 µM],–,–
C=C[C@@]1(C)CC(=O)C2[C@](C)(O1)[C@@H](OC(C)=O)[C@@H](O)[C@H]1C(C)(C)CCC[C@]21C (some centres undefined),-2.9% [at 15.3 µM],–,–
COc1ccc2c(c1O)OC[C@H]1c3ccc(O)cc3O[C@@H]21,–,inactive,–
C[C@]1(OC(=O)/C=C/c2ccccc2)C[C@H](O)[C@]2(O)C=CO[C@@H](O[C@@H]3O[C@H](CO)[C@@H](O)[C@H](O)[C@H]3O)C12 (some centres undefined),3.06% [at 27.7 µM],–,–
C[C@@H]1O[C@@H](O[C@H]2[C@H](OC(C#N)c3ccc(O)cc3)O[C@H](CO)[C@@H](O)[C@@H]2O)[C@H](O)[C@H](O)[C@H]1O (some centres undefined),4.17% [at 27.7 µM],–,–
CCC(C)(O)C(O)C(=O)OCc1ccc(O[C@@H]2O[C@H](CO)[C@@H](O)[C@H](O)[C@H]2O)c(OC)c1 (some centres undefined),–,inactive [at 27.7 µM],–
COc1cc(/C=C/C(=O)O[C@H]2[C@H](O)[C@@H](CO)O[C@@]2(CO)O[C@H]2O[C@H](COC(=O)c3ccc(O)cc3)[C@@H](O)[C@H](O)[C@H]2O)cc(OC)c1OC,-2.01% [at 15.3 µM],–,–
COc1cc(-c2cccc(O)c2)cc2c1OCO2,-3.78%,–,–
COc1cc(C2OCC3C(c4ccc(OC5OC(CO)C(O)C(O)C5O)c(OC)c4)OCC23)ccc1O (centres undefined),1.93% [at 27.7 µM],–,–
C[C@]12CCC[C@](C)(C(=O)O)C1CCC13C=C(CO)C(CCC12)C3 (some centres undefined),–,inactive [at 27.7 µM],–
C=C(C(=O)O)C1CCC(C)C2CCC(=O)OC2(C)C1 (centres undefined),-7.73%,–,–
C=C1CC23CC1(O)CCC2C1=CC2OC(=O)C(C)(C2O)C1C3C(=O)O (centres undefined),-3.64% [at 27.7 µM],–,–
CC(C)(OC1OC(CO)C(O)C(O)C1O)C1CCC(O)(CO)C2CC(O)C(C)(O)C2C1 (centres undefined),2.52% [at 27.7 µM],–,–
CC1(C)CCCC2(C)C1C(O)C=C(CO)C2(O)C(=O)O (centres undefined),–,inactive,–
COC1=CC(=O)O[C@@H](CCc2ccccc2)[C@@H]1O,-3.3%,–,–

Compound,"activity, negative = inhibition",outcome,Potency
C[C@@H]1O[C@@H](O[C@H]2[C@H](O[C@H]3[C@H](O[C@H]4CC[C@@]5(C)C(CC[C@]6(C)C5CC=C5[C@@H]7CC(C)(C(=O)O)C[C@@H](O)[C@]7(C)CC[C@]56C)[C@@]4(C)CO)O[C@H](C(=O)O)[C@@H](O)[C@@H]3O)O[C@H](CO)[C@H](O)[C@@H]2O)[C@H](O)[C@H](O)[C@H]1O (some centres undefined),3.68% [at 15.3 µM],–,–
CC(C)(C)C(=O)OCOC(=O)[C@@H]1N2C(=O)[C@@H](N=CN3CCCCCC3)[C@H]2SC1(C)C,–,inactive,–
C=C1CCC2C(C)(COC3OC(COC(=O)CC(=O)O)C(O)C(O)C3O)CCCC2(C)C1CCC1=CCOC1=O (centres undefined),–,inactive [at 27.7 µM],–
C=C1CC[C@H]2[C@@H](/C=C(\C)C(=O)[C@@]3(OC(C)=O)C[C@H](C)[C@H](OC(C)=O)[C@@H]3[C@H]1OC(C)=O)C2(C)C,-5.16% [at 27.7 µM],–,–
C/C(=C/CCC(CO)C1CCC2(C)C3CCC4C(C)(C)C(OC5OC(CO)C(O)C(O)C5O)CC(O)C45CC35CCC12C)COC1OC(CO)C(O)C(O)C1O (centres undefined),0.958% [at 15.3 µM],–,–
Cc1cc(C)cc(NC(=O)Cc2ccc(OC(C)(C)C(=O)O)cc2)c1,–,inactive,–
CCOc1ccc(C(Nc2ccccn2)c2ccc3ccc(C)nc3c2O)cc1C (centres undefined),-13.8%,–,–
O=C(Nc1cccnn1)N1CCC(=Cc2cccc(Oc3ccc(C(F)(F)F)cn3)c2)CC1,–,–,inactive
COC(F)(F)C(Cl)Cl,–,inactive,–
CCCCC(=O)OCC(=O)[C@]1(O)Cc2c(O)c3c(c(O)c2[C@@H](O[C@H]2C[C@H](NC(=O)C(F)(F)F)[C@H](O)[C@H](C)O2)C1)C(=O)c1c(OC)cccc1C3=O,–,–,inactive
COC(=O)C1=CO[C@@H](O[C@@H]2O[C@H](CO)[C@@H](O)[C@H](O)[C@H]2O)[C@@H]2[C@@H](C(=O)OC)[C@@H](O)C(O)[C@H]12 (some centres undefined),–,inactive [at 27.7 µM],–
CC(C)(O)c1ccc2c(c1)C(O)CC1C(C)(C(=O)O)CCCC21C (centres undefined),-8.65% [at 27.7 µM],–,–
COc1cc(/C=C/C(=O)OC2CC3CCC2(C)C3(C)C)ccc1O (centres undefined),-8.73% [at 27.7 µM],–,–
CCC(=O)O[C@]1(C(=O)CCl)[C@@H](C)C[C@H]2[C@@H]3C[C@H](F)C4=CC(=O)C=C[C@]4(C)[C@@]3(F)[C@@H](O)C[C@@]21C,–,–,inactive
O=c1c2ccccc2nc2n1CCC2O (centres undefined),1.21%,–,–
NCc1ccc(OCCCc2sc(-c3ccc4c(c3)/C(=N/Nc3nc5ccccc5s3)CCC4)nc2C(=O)O)cc1,1.71%,–,–
CC1(C)CC2C3=CCC4C5(C)CCC(OC6OC(C(=O)O)C(O)C(O)C6OC6OC(CO)C(O)C(O)C6OC6OC(CO)C(O)C(O)C6O)C(C)(CO)C5CCC4(C)C3(C)CCC2(C)C(OC2OCC(O)C(OC3OC(CO)C(O)C(O)C3O)C2O)C1O (centres undefined),-11.2% [at 9.52 µM],–,–
OCc1ccccc1O[C@@H]1O[C@H](CO)[C@@H](O)[C@H](O)[C@H]1O,–,–,inactive
N#CCc1ccc(O)cc1O[C@@H]1O[C@H](CO)[C@@H](O)[C@H](O)[C@H]1O,-15.9% [at 27.7 µM],–,–
